Mdm2 MdmX PPI: inhibitors of human Mdm2/MdmX interaction; O15151+Q00987; SaOS-2 split-luciferase Mdm2/MdmX complementation, luminescence; inhibition, % at 8 µM; 330,000 compounds, 3% hits;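 active means inhibition of at least 50% at 8 µM in the primary screen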
Target sequence (O15151 whole entry, looked up): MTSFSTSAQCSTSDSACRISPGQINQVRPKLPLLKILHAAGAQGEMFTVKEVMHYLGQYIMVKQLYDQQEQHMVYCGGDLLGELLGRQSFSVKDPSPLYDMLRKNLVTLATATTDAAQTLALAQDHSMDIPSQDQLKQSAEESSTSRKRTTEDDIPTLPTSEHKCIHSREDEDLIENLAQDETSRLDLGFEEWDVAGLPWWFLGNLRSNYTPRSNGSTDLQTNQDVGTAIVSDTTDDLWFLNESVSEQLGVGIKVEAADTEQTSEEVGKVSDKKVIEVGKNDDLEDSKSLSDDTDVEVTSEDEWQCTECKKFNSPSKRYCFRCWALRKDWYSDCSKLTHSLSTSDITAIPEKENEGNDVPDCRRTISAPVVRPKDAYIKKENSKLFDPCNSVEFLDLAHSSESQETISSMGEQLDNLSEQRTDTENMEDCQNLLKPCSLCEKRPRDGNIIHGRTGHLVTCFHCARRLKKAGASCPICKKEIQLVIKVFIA
Target sequence (Q00987 whole entry, looked up): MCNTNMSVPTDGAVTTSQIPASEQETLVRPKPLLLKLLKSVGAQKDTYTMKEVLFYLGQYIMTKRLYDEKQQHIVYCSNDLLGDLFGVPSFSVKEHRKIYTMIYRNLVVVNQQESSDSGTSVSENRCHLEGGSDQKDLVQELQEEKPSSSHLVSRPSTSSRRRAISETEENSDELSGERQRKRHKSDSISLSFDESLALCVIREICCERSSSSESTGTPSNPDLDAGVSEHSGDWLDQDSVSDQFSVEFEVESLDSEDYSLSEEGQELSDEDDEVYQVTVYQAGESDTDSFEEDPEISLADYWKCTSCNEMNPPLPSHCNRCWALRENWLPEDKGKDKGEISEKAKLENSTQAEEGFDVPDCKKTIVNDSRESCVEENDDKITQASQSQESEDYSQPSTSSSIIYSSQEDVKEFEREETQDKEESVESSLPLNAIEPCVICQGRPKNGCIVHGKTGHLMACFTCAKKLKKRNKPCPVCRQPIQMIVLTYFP
Shn3 3UTR inh: reduces Shn3 3'UTR luciferase signal in osteoblasts | Clone20 osteoblast Shn3 3'UTR firefly luciferase, 24 h | inhibition, % at 12.5 µM | 360,000 compounds, 0.52% hits | AID 588674;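 active means mean inhibition of at least 75% with every replicate also reaching 75%; inconclusive means mean inhibition at least 75% but some replicate below; inactive means mean inhibition below 75%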
697 NFkB inh: inhibitors of the PMA/ionomycin-induced NF-kB reporter in 697 B cells; 697 B-cell NF-kB luciferase reporter, 16 h; inhibition, % at 4 µM; 330,000 compounds, 0.33% hits; in the data active means inhibition above about 35%
Jurkat NFkB inh: lowers PMA/ionomycin-induced NF-kB signal in Jurkat cells; PMA/ionomycin-induced NF-kB luciferase reporter, luminescence; 330,000 compounds, 0.53% hits; inhibition, % at 4 µM; in the data active means inhibition above about 50%
Gli-Sufu block: Gli-Sufu pathway antagonism; Sufu-KO-LIGHT fibroblasts, Gli luciferase reporter luminescence; inhibition, % at 5 µM; 340,000 compounds, 0.74% hits;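 active means inhibition above about 55%, limit read from the data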
Jurkat NFkB conf: inhibitors of the PMA/ionomycin-induced NF-kB reporter in Jurkat cells, retest | shares compounds with Jurkat NFkB inh | Jurkat NF-kB luciferase, 16 h | inhibition, % at 4 µM | 2,700 compounds, 27% hits;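 active means inhibition reaching about 45% at 4 µM in either replicate, limit read from the data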
697 NFkB conf: inhibitors of the PMA/ionomycin-induced NF-kB reporter in 697 B cells, retest; shares compounds with 697 NFkB inh; 697 B-cell NF-kB luciferase, 16 h; inhibition, % at 4 µM; 2,000 compounds, 35% hits; AID 449746; in the data active means inhibition mostly above about 28%, no sharp cut-off; inactive means mostly below about 22%
Mdm2 MdmX conf: human Mdm2/MdmX binding inhibition, confirmed | inhibition, % at 8 µM | shares compounds with Mdm2 MdmX PPI | luminescent assay | 10,000 compounds, 55% hits; in the data active means inhibition above about 40%
Full FLuc ctr: inhibits full-length luciferase, flagging false Mdm2/MdmX hits; shares compounds with Mdm2 MdmX PPI; inhibition, % at 8 µM; AID 504607; SaOS-2 full-length luciferase counterscreen, luminescence; 6,200 compounds, 77% hits;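 active means mean inhibition at 8 µM reaching about 37%, which flags the compound as non-specific, limit read from the data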;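 further: p53-null SaOS-2 cells with luciferase driven by a doxycycline-inducible promoter; compound on cells about two nights before reading with doxycycline added after day one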
Of the large screens only hits and unclear results are named; the others gave an inactive call (follow-up assays come after a bar, where shown); ! = a repeat was not active. Rows were chosen to be rich in hits. Some 3.8% of all compounds tested hit in one or more screens of this group.

CCn1c(SCC(=O)N/N=C/c2ccc(C)s2)nc2ccccc21	Mdm2 MdmX PPI 58, Jurkat NFkB inh 53 | Jurkat NFkB conf inactive | Mdm2 MdmX conf 61 | Full FLuc ctr 59
CC1CCN(c2c(NCc3ccc(C(=O)N4CCc5ccccc54)cc3)c(=O)c2=O)CC1	Mdm2 MdmX PPI 65, Jurkat NFkB inh 58 | Jurkat NFkB conf inactive | Mdm2 MdmX conf 53 | Full FLuc ctr 39
O=C(Nc1nc2c(s1)CCCC2)c1ccc(Br)s1	none | Jurkat NFkB conf inactive
Cc1ccc(NC(=O)c2nc[nH]c2C(=O)NCCCCNC(=O)c2[nH]cnc2C(=O)Nc2ccc(C)cc2)cc1	Mdm2 MdmX PPI 79.6, Jurkat NFkB inh 50.1 | Jurkat NFkB conf inactive | Mdm2 MdmX conf inactive
Oc1c(N=Nc2ccc(F)cc2)ccc2ccccc12	none
Cc1ccc(O)c(N=Nc2nccs2)c1	Mdm2 MdmX PPI 75, Shn3 3UTR inh 93, Jurkat NFkB inh 59 | Jurkat NFkB conf 79 | Mdm2 MdmX conf 64 | Full FLuc ctr inactive
O=C(COC(=O)C1CC1)Nc1ccc(N=Nc2ccccc2)cc1	none | Jurkat NFkB conf inactive
CCOC(=O)c1[nH]c(C)c(C(=O)Nc2cc(Cl)ccc2C)c1C	Mdm2 MdmX PPI 66, Jurkat NFkB inh 69 | Jurkat NFkB conf 56 | Mdm2 MdmX conf 72 | Full FLuc ctr 85
Cc1ccccc1OCCCC(=O)Nc1nccs1	none
Cc1ccc(S(=O)(=O)Nc2ccc3c4c(cccc24)CC3)c(C)c1	Mdm2 MdmX PPI 71, Jurkat NFkB inh 50 | Jurkat NFkB conf inactive | Mdm2 MdmX conf 60 | Full FLuc ctr 53
CN1/C(=C/C(=O)c2nc(S(C)(=O)=O)ncc2Cl)C(C)(C)c2ccccc21	Mdm2 MdmX PPI 100, Shn3 3UTR inh 96, Jurkat NFkB inh 57 | Jurkat NFkB conf inactive | Mdm2 MdmX conf 100 | Full FLuc ctr 52
CCC(=O)Nc1ccc2nc(C3CC3)n(Cc3ccc(C(C)(C)C)cc3)c(=O)c2c1	none | Jurkat NFkB conf inactive | 697 NFkB conf inactive
Cc1cccc(OCC(O)Cn2c(=N)n(Cc3ccccc3)c3ccccc32)c1 (centres undefined)	Mdm2 MdmX PPI 88, Jurkat NFkB inh 62 | Jurkat NFkB conf inactive | Mdm2 MdmX conf 64 | Full FLuc ctr 64
CCCc1nc2oc3ccccc3c(=O)c2c(=O)n1-c1ccc(C)cc1	none | Jurkat NFkB conf inactive
COc1ccc(/C=C2\CN(Cc3ccccc3)C/C(=C\c3ccc(OC)c(O)c3)C2=O)cc1O	Mdm2 MdmX PPI 98, Shn3 3UTR inh 96, Jurkat NFkB inh 53 | Jurkat NFkB conf inactive | Mdm2 MdmX conf 100 | Full FLuc ctr 51
Cc1ccc(NC(=O)CCNS(=O)(=O)c2ccc(Br)s2)cc1	none
COc1ccccc1NC(=S)NC(=O)/C=C/c1ccco1	none
CCOc1ccc(S(=O)(=O)NCc2ccccn2)cc1NC(=O)c1ccccc1F	Mdm2 MdmX PPI 57, Jurkat NFkB inh 54 | Jurkat NFkB conf inactive | Mdm2 MdmX conf 53 | Full FLuc ctr 72
COc1ccc([C@H]2CC(=O)C=C(c3c(OC)cccc3OC)C2)cc1	Mdm2 MdmX PPI 55.7, Jurkat NFkB inh 57.3 | Jurkat NFkB conf 50.8 | Mdm2 MdmX conf 53.0 | Full FLuc ctr 50.8
N/C(=N\OCc1ccc([N+](=O)[O-])cc1)c1ccccn1	Mdm2 MdmX PPI 75.9, Jurkat NFkB inh 59.9 (no result: Shn3 3UTR inh) | Jurkat NFkB conf 64.8 | Mdm2 MdmX conf 67.3 | Full FLuc ctr 44.4
Cc1ccc(NC(=S)c2nc3ccccc3s2)cc1	none | 697 NFkB conf inactive
CCc1ccc(CCC(=O)Nc2sc3c(c2C#N)CCCC3)o1	Mdm2 MdmX PPI 50, Jurkat NFkB inh 56 | Jurkat NFkB conf inactive | Mdm2 MdmX conf 68 | Full FLuc ctr 83
COc1ccc(-n2ncc3c(N4CCC(C)CC4)ncnc32)cc1	none | Jurkat NFkB conf inactive | 697 NFkB conf inactive
Cc1cc(C)cc(NC(=O)[C@@H](NC(=O)c2ccco2)C(C)C)c1	none
Cc1cc(/C=N/NC(=O)c2cccs2)c(C)n1-c1ccccc1	Mdm2 MdmX PPI 93 | Jurkat NFkB conf inactive | 697 NFkB conf inactive | Mdm2 MdmX conf 88 | Full FLuc ctr 93
CCC(=O)Nc1sc2c(c1C#N)CCC2	none
O=C(O/N=C(\c1ccccc1)c1ccncc1)c1ccccc1Cl	none
Cc1ccc(/C(N)=N/OC(=O)c2ccc(C)cc2Cl)cc1	Mdm2 MdmX PPI 74 | Jurkat NFkB conf inactive | 697 NFkB conf inactive | Mdm2 MdmX conf 77 | Full FLuc ctr active
Cc1ccc(-c2nc(CN3CCCCC3)cc(CN3CCCCC3)c2O)cc1	none
Cc1cccc(C)c1NS(=O)(=O)c1ccc(-c2cnc(C3CC3)o2)cc1	Mdm2 MdmX PPI 82, Jurkat NFkB inh 59, Gli-Sufu block 57 | Jurkat NFkB conf 64 | Mdm2 MdmX conf 53 | Full FLuc ctr 93
CCOC(=O)c1[nH]c(C=O)c(C(=O)OCC)c1C	Mdm2 MdmX PPI 65, Jurkat NFkB inh 59 | Jurkat NFkB conf inactive | Mdm2 MdmX conf 59 | Full FLuc ctr 71
COc1ccc(Nc2nc(-c3sc(C)nc3C)cs2)cc1	Mdm2 MdmX PPI 50.4, Jurkat NFkB inh 50.9 | Jurkat NFkB conf inactive | Mdm2 MdmX conf 45.0 | Full FLuc ctr 61.4
CC(C)[C@H](NC(N)=O)C(=O)NCCc1ccc(Cl)cc1Cl	none
COc1ccc(C(=O)COc2ccc(C(C)=O)cc2OC)cc1OC	none (no result: Mdm2 MdmX PPI, 697 NFkB inh, Jurkat NFkB inh)
O=[N+]([O-])c1ccc(O)c(/C=N/Nc2nc3ccccc3[nH]2)c1	Mdm2 MdmX PPI 89.2, Jurkat NFkB inh 55.3 | Jurkat NFkB conf inactive | Mdm2 MdmX conf 51.5 | Full FLuc ctr 48.5
CCc1nc2ccc(C(=O)N3CCN(C)CC3)cn2c1N(C)CCC(C)C	none (no result: Mdm2 MdmX PPI, 697 NFkB inh, Jurkat NFkB inh, Gli-Sufu block)
COc1cc(/C=C(/C#N)c2nc3ccccc3[nH]2)ccc1OCC(=O)Nc1ccccc1C	Mdm2 MdmX PPI 100.3, Jurkat NFkB inh 52.8 | Jurkat NFkB conf inactive | Mdm2 MdmX conf inactive
CCCCCc1ccc(OCCCC[n+]2cccc(C)c2)c(CCCCC)c1	Mdm2 MdmX PPI 83, 697 NFkB inh 42, Jurkat NFkB inh 63, Gli-Sufu block 85 | Jurkat NFkB conf 58 | 697 NFkB conf 48 | Mdm2 MdmX conf 90 | Full FLuc ctr 60

High-throughput results (PubChem BioAssay)
